In the library only some 7.4% were active in any assay of this set; here they are far more common.
ELG1 genotoxic: inducers of genotoxicity in HEK293T ELG1-luciferase cells | 1.3% of 330,000 active | Potency, µM (titrated, usually from 46 µM), for inactives: at the top dose activity change, positive = activation, hits mostly activators | HEK293T ELG1-luciferase reporter, luminescence, 16 h; further: % of control where 0% means no effect; nearly all actives have a fitted effect of over 60% in size
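ELG1-luciferase HEK293T cells, 2,000/well; compound pinned in; 16 hr, 37 °C, 5% CO2; ONE-Glo, 30 min RT; luminescence on CCD imager.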
SMN2 splice up: SMN2 splice variant enhancement | HEK293 SMN2-luciferase splicing reporter, luminescence, 30-36 h | Potency, µM (titrated, usually from 46.1 µM), without a hit: at the highest dose activity change, positive = activation, hits mostly activators | 2.8% of 210,000 active; further: % of control where 0% means no effect; nearly all actives have a fitted effect of over 55% in size
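qHTS luciferase splicing reporter: luminescence rises when SMN2 exon 7 is included in transfected HEK293 cells. Compound exposure lasted 30-36 h at 37C, with 4.5 mM final sodium butyrate as control, followed by a ONE-Glo read.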
NPC1 prom act: activators of NPC1 promoter. Huh7 NPC1 promoter luciferase reporter, 24 h. Potency, µM (doses to about 9.22 µM), for inactives: at the highest dose activation, actives largely listed as activators. 2.4% of 320,000 active. AID 485313; further: % of control where 0% means no effect; nearly all actives have a fitted effect of over 60% in size
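Stable NPC1-promoter luciferase Huh7 line; cpd (DMSO) 24 h, 37 °C, 5% CO2; Amplite luciferase reagent 10 min RT; luminescence readout. qHTS format.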
Rab9 prom act: Rab9 promoter activation; 2.8% of 320,000 active; AID 485297; Huh7 Rab9 promoter-luciferase reporter, luminescence, 24 h; Potency, µM (top dose mostly 9.22 µM), for the others: at the top dose activation, negative = inhibition, hits mostly activators; further: % of control where 0% means no effect; nearly all actives have a fitted effect of over 60% in size
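Using Huh7 cells stably transfected with Rab9 promoter–luciferase, compounds were incubated 24 h at 37 °C, 5% CO2; luciferase luminescence was read 10 min after reagent addition.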
FLuc modulator: counter-screen for miR-21 project: firefly luciferase inhibitors or activators | purified FLuc, Km substrates, luminescence inhibition | 6.9% of 360,000 active | P08659 | Potency, µM (highest dose often 57.5 µM), for the others: top-dose activity change, negative = inhibition, most hits filed as inhibitors;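 further: plate controls were vehicle for no effect and reference inhibitor for full effect; nearly all actives have a fitted effect of over 55% in size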
Target sequence (P08659 whole entry, looked up): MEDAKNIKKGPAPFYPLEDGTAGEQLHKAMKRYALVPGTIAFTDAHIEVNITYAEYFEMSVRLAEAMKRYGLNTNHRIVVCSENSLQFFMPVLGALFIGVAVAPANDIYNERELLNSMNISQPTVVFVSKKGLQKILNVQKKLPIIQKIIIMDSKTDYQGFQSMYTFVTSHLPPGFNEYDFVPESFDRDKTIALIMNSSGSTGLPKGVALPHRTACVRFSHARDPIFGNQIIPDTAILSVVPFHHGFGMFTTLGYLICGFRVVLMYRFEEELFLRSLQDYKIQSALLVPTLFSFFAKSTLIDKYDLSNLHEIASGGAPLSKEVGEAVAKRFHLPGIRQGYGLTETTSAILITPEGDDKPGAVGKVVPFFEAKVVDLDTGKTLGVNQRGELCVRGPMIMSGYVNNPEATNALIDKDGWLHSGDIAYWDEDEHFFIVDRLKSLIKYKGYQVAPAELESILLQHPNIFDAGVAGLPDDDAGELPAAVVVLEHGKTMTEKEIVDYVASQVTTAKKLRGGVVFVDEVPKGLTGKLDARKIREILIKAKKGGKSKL
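Purified P. pyralis luciferase, 10 nM final, with Km-level 10 uM D-luciferin and 10 uM ATP in 50 mM Tris acetate pH 7.5, 10 mM Mg acetate, 0.01% Tween-20, 0.05% BSA; 6-point qHTS titration about 60 µM downward; luminescence read.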
Active calls of the source: *; ? = inconclusive; / = no result shown; [ ] = remark or other dose. The call rests on the fitted dose curve; in most records, active means well fitted curve in the direction sought with a large enough effect; inconclusive means small, poorly fitted or top-dose-only effect, or another doubt; inactive means no such curve, though single readings can be large; an effect the other way counts as inactive or inconclusive. Potency means the concentration at half of the fitted maximal effect.

SMILES	ELG1 genotoxic	SMN2 splice up	NPC1 prom act	Rab9 prom act	FLuc modulator
N#C/C(=C/c1ccc(N2CCCCCC2)o1)c1ccc(Cl)cc1	?	0.8%	26.3%	3.98µM*	9.53µM*
C/C=C/CSc1nc2c(c(=O)[nH]c(=O)n2C)n1Cc1ccc(C)cc1	20.6µM*	-3.3%	0.3%	0.0%	2.0%
Nc1nc(Nc2cccc(C(F)(F)F)c2)sc1C(=O)c1ccccc1	/	/	/	/	-0.6%
CCN(CC)c1ccc(NC(=O)Nc2ccccc2)cc1	10.3µM*	/	0.891µM*	3.16µM*	0.953µM*
Cc1nnc(SCC(=O)c2cc(C)n(-c3ccc4c(c3)OCO4)c2C)s1	?	/	24.7%	?	23.9µM*
Cc1nn2c(-c3ccccc3)ccnc2c1Br	2.4%	/	-4.3%	-10.9%	-15.0%
COc1ccccc1NC(=O)C1=C(C)Nc2nc(SCc3ccccc3)nn2C1c1ccccn1 (stereo not drawn)	/	-12.0%	/	/	-5.9%
Oc1ccc(/C=N/Nc2ccc(C(F)(F)F)cn2)cc1	?	15.8µM*	?	3.55µM*	16.9µM*
O=C(O)Cn1cnc2c(oc3ccccc32)c1=O	-1.1%	/	-0.6%	-3.6%	-4.2%
COC(=O)c1sccc1NC(=O)Nc1cc(C)ccc1C	-0.3%	-0.2%	2.9%	-0.6%	-2.3%
CCOC(=O)c1cc2c(nc1N)CC(C)(CC)OC2 (stereo not drawn)	13µM*	?	?	3.16µM*	?
O=C(NCCCCc1ccccc1)c1ccccc1F	4.9%	/	24.6%	16.9%	?
Cc1cc(C(=O)Cn2nnc3ccccc3c2=O)c(C)n1-c1ccccc1F	?	11.2µM*	0.447µM*	0.398µM*	0.338µM*
CC(C)n1c(SCC(=O)Nc2ccc(N3CCOCC3)cc2)nnc1-c1ccco1	-3.6%	/	7.3%	-0.4%	?
CCC(C)NC(=O)Cn1c(=O)c2cccn2c2ccc(F)cc21 (stereo not drawn)	/	/	/	/	-2.0%
Cc1nnc(NC(=O)c2ccc3c(c2)OCO3)s1	?	/	?	3.55µM*	13.5µM*
CCCN(CCC)c1ccc(C2N=C(N)Nc3nc4ccccc4n32)cc1 (stereo not drawn)	/	13.0%	/	/	-2.2%
Cc1onc(-c2ccccc2Cl)c1C(=O)Nc1nc2c(s1)CCCC2	4.4%	12.9%	27.0%	?	13.5µM*
C(=Nc1ccc(N2CCOCC2)cc1)c1c[nH]c2ccccc12	10.4%	/	5.0%	23.9%	?
Cc1nc(NC(=O)/C=C/c2ccco2)sc1C	?	11.2µM*	-4.4%	-6.5%	?
O=C(O)CSc1ccc(N=C=S)cc1	/	-15.3%[9.22 µM]	/	/	/
Nc1c(Cl)ncnc1N/N=C/c1ccc2ccccc2n1	?	-40.6%	?	?	4.78µM*
Cc1ccc(NC(=O)Nc2ccc(F)cc2)nc1	8.0%	25.1µM*	?	3.98µM*	10.7µM*
COc1ccc(/C=N/NC(=O)c2ccc(Br)cc2)c(OC)c1	6.8%	29.3%	-3.3%	-2.2%	15.1µM*
CCOc1ccc(C2C=C(c3ccc(C)cc3)Nc3nnnn32)cc1 (stereo not drawn)	1.4%	-9.0%	3.8%	2.8%	-1.4%
SMILES	ELG1 genotoxic	SMN2 splice up	NPC1 prom act	Rab9 prom act	FLuc modulator
O=C(Nc1c2c(nn1-c1ccc(Cl)cc1)CS(=O)(=O)C2)c1ccccc1F	/	/	/	/	-2.5%
CCCCOc1ccc(CNC(=O)c2ccc(NC(=O)N3CCSc4ncccc43)cc2)cc1	/	/	/	/	1.8%
Clc1cccc(N/N=C/c2ccc(N3CCOCC3)s2)c1	-9.4%	-5.4%	-0.8%	20.7%	9.53µM*
CCc1ccc2c(c1)C(=O)c1ccccc1C2=O	?	15.8µM*	?	?	6.01µM*
O=C(Nc1ccc([N+](=O)[O-])cc1)Nc1ccc2c(c1)OCCO2	-6.3%	6.31µM*	1µM*	0.794µM*	2.13µM*
CC(Sc1oc(-c2cccs2)nc1S(=O)(=O)c1ccccc1)c1ccccc1 (stereo not drawn)	/	-0.6%	/	/	-11.7%
CCn1c(CN2CCN(c3cccc(Cl)c3)CC2)nc2c1c(=O)[nH]c(=O)n2C	/	-5.1%	/	/	2.3%
O=C(Nc1ccc(-n2ccc(C(F)(F)F)n2)cc1)Nc1cccc(Cl)c1	-0.8%	/	18.9%	25.6%	10.7µM*
C=C[C@@H](C1=CC(=O)C(OC)=C(OC)C1=O)c1ccccc1	/	-0.4%	/	/	/

Bioassay records deposited in PubChem by National Center for Advancing Translational Sciences (NCATS).
